# Screening data: PubChem BioAssay, several laboratories
# MEKK3 PB1 HTS: MEKK3-MEK5 PB1 interaction, increase or decrease; Q99759; bead-based flow cytometry, Alexa488-MEK5 binding to MEKK3; actives lie on both sides; 0 = blocked by unlabeled MEK5, 100 = vehicle; binding response (% of control), % at 10 µM; 290,000 tested, 1.4% active; AID 1529;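 active = binding response more than 3 SD above or below the average of its plate-row segment, actives on both sides; inconclusive = wells at one plate position flagged as instrument error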;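 also: Alexa488 bead fluorescence after subtracting the streptavidin-only scavenger bead signal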
# ATG4B inh: blocks human ATG4B protease cleavage of LC3 substrate; Q9Y4P1; ATG4B cleavage of LC3-PLA2, NBD-HPC fluorescence, 1 h; inhibition, % at 8.33 µM; 340,000 tested, 0.51% active; AID 504462; in the data active = inhibition above about 40%
# Target sequence (Q9Y4P1 whole entry, looked up): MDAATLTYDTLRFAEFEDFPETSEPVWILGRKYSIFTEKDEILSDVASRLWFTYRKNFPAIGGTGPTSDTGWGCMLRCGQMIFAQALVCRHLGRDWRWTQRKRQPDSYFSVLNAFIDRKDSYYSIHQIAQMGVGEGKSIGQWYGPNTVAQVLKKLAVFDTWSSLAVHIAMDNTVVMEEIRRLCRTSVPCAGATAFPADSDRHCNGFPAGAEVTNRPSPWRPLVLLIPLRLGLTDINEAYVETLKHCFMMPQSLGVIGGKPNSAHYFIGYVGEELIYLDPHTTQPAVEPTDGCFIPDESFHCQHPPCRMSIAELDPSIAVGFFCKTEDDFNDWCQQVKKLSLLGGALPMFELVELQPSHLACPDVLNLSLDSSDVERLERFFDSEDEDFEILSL
# MEKK2wt PB1 HTS: raises or lowers MEK5 binding to wildtype human MEKK2 PB1 domain; Q9Y2U5; bead flow cytometry, Alexa488-MEK5 binding to MEKK2 WT; actives lie on both sides; binding response (% of control), % at 10 µM; 290,000 tested, 1.1% active; AID 1531; in the data active = binding response below about 67% or above about 130%; inconclusive = no clear call, values can overlap the other calls; inactive = in between
# UBC13 inh: blocks human UBC13 polyubiquitin chain formation. 330,000 tested, 0.47% active. P61088. inhibition, % at 20 µM. TR-FRET; in the data active = inhibition above about 45%, passing the limit was not always enough; inconclusive = no clear call, values can overlap the other calls
# Target sequence (P61088 whole entry, looked up): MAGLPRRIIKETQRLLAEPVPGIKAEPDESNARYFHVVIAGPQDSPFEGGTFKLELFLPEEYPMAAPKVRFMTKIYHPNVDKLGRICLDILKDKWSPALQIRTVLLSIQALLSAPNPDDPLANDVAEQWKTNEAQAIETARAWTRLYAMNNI
# PREPL inhibitor: inhibits the human prolyl oligopeptidase-like enzyme; Q4J6C6; recombinant PREPL, fluorescence polarization activity-based probe; inhibition, % at 5.96 µM; 320,000 tested, 0.68% active; AID 2751; in the data active = inhibition above about 43%
# MEKK2 mut-MEK5: signal of MEK5 binding to mutant human MEKK2 PB1 domain. bead flow cytometry, Alexa488-MEK5 binding to MEKK2 mutant. percent response, % at 10 µM. 290,000 tested, 0.35% active. AID 1530; in the data active = percent response above about 24%, passing the limit was not always enough
# Numbers stand for hits; i = inactive; ? = inconclusive; nt = no result given; [ ] = dose if it differs, or a comment. In the library only some 3.1% were active in any assay of this set; here they are far more common.
SMILES,MEKK3 PB1 HTS,ATG4B inh,MEKK2wt PB1 HTS,UBC13 inh,PREPL inhibitor,MEKK2 mut-MEK5
C/C(=N\Nc1nc(C)cc(-c2ccccc2)n1)c1ccccc1,i,i,i,i,i,i
CCOC(=O)c1ccc(S(=O)(=O)N2CCN(c3ccccn3)CC2)cc1,i,i,i,i,i,i
CC(C)N1CCc2c(sc(N)c2C#N)C1,i,i,2.0,i,50,i
Cc1nc(N)sc1C(=O)N/N=C/c1ccccc1[N+](=O)[O-],i,nt,i,95,i,i
O=C(CNCc1ccccc1Cl)NCc1ccco1,i,i,i,i,i,i
COc1ccc(C(C)NC(=S)NCc2ccc(F)cc2)cc1 (stereo unspecified),i,i,i,i,i,i
C#CCOCCOCCOCCNc1nc(N2CCN(C(=O)[C@H](CC(N)=O)n3cc([C@@H](N)C(C)C)nn3)CC2)nc(N2CCN(C(=O)[C@H](CC(N)=O)n3cc([C@@H](N)C(C)C)nn3)CC2)n1,nt,i,nt,i,i,nt
COc1cc2ccccc2cc1C(=O)N(CCN(C)C)c1nc2c(OC)ccc(OC)c2s1,i,i,147.0,i,i,24.0
Cc1ccc(OCc2occc2C(=O)O)cc1,nt,i,nt,nt,nt,nt
Cc1onc(C(=O)Nc2ccccc2C(F)(F)F)c1[N+](=O)[O-],1.0[inhibitor],i,0.0[inhibitor],i,i,i
Cc1ccc(NC(=S)N(CCCN2CCCC2)Cc2cccn2Cc2ccc(Cl)cc2)cc1Cl,i,i,317.0,i,i,i
CCN(CC)c1ccc(/C=C(\C#N)c2nc(-c3cccs3)c(NC(C)=O)s2)cc1,i,nt,290.0,nt,nt,517.0
COc1ccccc1C(=O)Oc1ccc2ccc(=O)oc2c1,i,i,i,i,i,i
CCOc1ccc(NC(=O)COC(=O)C2CC2C)cc1 (stereo unspecified),nt,i,nt,i,i,nt
C#C[C@]1(O)CCC2C3CCC4=CC(=O)CC[C@@H]4C3CC[C@@]21C (stereo partly specified),i,i,i,i,i,i
CCCNC(=O)COc1coc(CN2CCN(c3ccccc3F)CC2)cc1=O,i,i,i,i,i,i
O=C(O)c1cc(O)c2c(c1)[C@@H]([C@H]1c3cc(C(=O)O)cc(O)c3C(=O)c3c(O[C@@H]4O[C@H](CO)[C@@H](O)[C@H](O)[C@H]4O)cccc31)c1cccc(OC3O[C@H](CO)[C@@H](O)[C@H](O)[C@H]3O)c1C2=O (stereo partly specified),nt,i,nt,?,106.4,nt
COc1ccc(-c2[nH]n(-c3ccc([N+](=O)[O-])cc3)c(=O)c2C=NCCN2CCNCC2)cc1,i,nt,i,i,i,i
Cc1ccc2c(c1)C=CC(C)(C)S2=O (stereo unspecified),130,i,i,i,i,i
CCn1c(-c2ccc(C(C)(C)C)cc2)n[nH]c1=S,i,i,i,i,i,i
COc1ccc(NC(=O)c2cc3n(n2)C(C(F)(F)F)CC(c2ccc4c(c2)OCO4)N3)cc1OC (stereo unspecified),i,i,i,i,46.2,i
COc1ccc(N(CC(=O)N2CCc3ccccc3C2)S(C)(=O)=O)cc1Cl,i,i,i,i,i,i
N#CC1=C(N)NC(SCC(=O)O)=C(C#N)C12CCCC2,i,i,i,i,i,i
CCn1cc(C(=O)N[C@H](C(=O)NCCN2CCOCC2)C(C)C)c(=O)c2cc3c(cc21)OCO3,i,i,i,i,i,i
O=C(Nc1ccccc1N1CCCCC1)c1ccc(-c2ccc(Cl)cc2)o1,141,i,i,i,i,i
SMILES,MEKK3 PB1 HTS,ATG4B inh,MEKK2wt PB1 HTS,UBC13 inh,PREPL inhibitor,MEKK2 mut-MEK5
CCn1c(SCC(=O)Nc2cccc(OC)c2)nc2ccccc2c1=O,i,i,i,i,nt,i
COc1ccc(-c2csc(NC3CCCCC3)n2)c(OC)c1,i,i,-4.0[inhibitor],i,i,i
O=C(NS(=O)(=O)Oc1ccccc1F)OC[C@@H]1CCCN2CCCCC12 (stereo partly specified),i,i,i,i,i,i
CCCCNC(=O)Oc1ccc(C(=O)N2c3ccccc3NC(=O)C2C)cc1 (stereo unspecified),i,i,i,i,i,i
COc1cc(C2CC(=O)Oc3c(C(CCN4CCOCC4)c4ccc(N(C)C)cc4)c(OC)cc(OC)c32)cc(OC)c1OC (stereo unspecified),i,i,i,i,i,i
CCOC(=O)/C(C#N)=C/C1=C(N2CCOCC2)C(C)(C)OCC1,i,i,i,i,i,i
COc1cccc(/C=C/c2nc3c(cnn3-c3ccccc3)c(=O)[nH]2)c1,i,i,nt,i,i,93
O=Cc1ccc(Sc2nnc(-c3ccccc3)o2)c([N+](=O)[O-])c1,i,49,i,i,i,i
COc1ccc(NC(=S)N(CCCN2CCCC2)Cc2cccn2Cc2ccc(Cl)cc2)cc1Cl,i,i,293.0,i,i,161.0
Cc1ccc2oc(=O)c3cc(C(=O)NCCCN4CC(C)CC(C)C4)sc3c2c1 (stereo unspecified),i,i,142,i,i,i
NC(=O)Cc1ccc(C(=O)CSc2nnc(-c3ccncc3)n2C2CC2)s1,nt,i,nt,i,i,nt
CC(=O)c1ccc(S(=O)(=O)N2CCN(C(=O)CSC(=S)N3CCCC3)CC2)cc1,nt,i,nt,i,i,nt
O=C(C1CCN(Cc2ccc(Cl)cc2)CC1)N1CCN(C(c2ccccc2)c2ccccc2)CC1,i,i,145,i,i,i
COc1cc2c(cc1OC)C(C)N(C(=O)c1cccs1)CC2 (stereo unspecified),i,i,i,i,i,i
O=C(Nc1ccccc1F)c1ccncc1,i,i,i,i,i,i
Cc1ccc2cc(C3CC(c4cccs4)=NN3S(C)(=O)=O)c(Cl)nc2c1 (stereo unspecified),i,i,-4.0,i,i,i
COc1ccc(C(CNC(=O)CNC(=O)c2cccc(C)c2)N2CCCCC2)cc1 (stereo unspecified),nt,i,nt,nt,nt,nt
Cc1ccc(CNC(=O)Cn2cccc2C(=O)c2ccccc2C)cc1,i,i,-1.0,i,i,i
COc1ccc(-c2cc(C)no2)cc1S(=O)(=O)NCC1CCN(Cc2cc(C)ccc2C)CC1,i,i,143,i,i,i
CCC1CCCCN1CCCNC(=O)C1CCN(c2nnc(-n3cccc3)s2)CC1 (stereo unspecified),i,i,141.0,i,i,i
O=C1C(NS(=O)(=O)c2cccs2)=C(N2CCN(c3cccc(C(F)(F)F)c3)CC2)C(=O)c2ccccc21,nt,64,nt,i,i,nt
